Measurements published in the supplement of paper PMC3334620.
Over roughly 33,000 sequences, “E-score (-0.5 to 0.5)” has its median near -0.036; the highest 2% begin near 0.37. Many of the other results were omitted from the sample, so the highest values are more common in it than they were.

Biological target: T1, Yer064c (UniProt P40041)
T1 sequence: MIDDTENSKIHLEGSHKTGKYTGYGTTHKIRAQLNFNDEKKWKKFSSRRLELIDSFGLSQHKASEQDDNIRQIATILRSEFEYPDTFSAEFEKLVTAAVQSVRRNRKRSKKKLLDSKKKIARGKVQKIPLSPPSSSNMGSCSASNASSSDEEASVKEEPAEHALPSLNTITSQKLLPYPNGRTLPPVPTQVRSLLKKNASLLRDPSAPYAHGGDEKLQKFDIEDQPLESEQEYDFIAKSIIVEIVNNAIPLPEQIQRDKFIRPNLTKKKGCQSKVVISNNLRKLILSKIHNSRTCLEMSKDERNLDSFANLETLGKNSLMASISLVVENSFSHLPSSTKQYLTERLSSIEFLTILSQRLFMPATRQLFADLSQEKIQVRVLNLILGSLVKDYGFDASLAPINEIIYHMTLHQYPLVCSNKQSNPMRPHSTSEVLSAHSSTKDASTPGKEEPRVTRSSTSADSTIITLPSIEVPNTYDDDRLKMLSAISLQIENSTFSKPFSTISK
Test: PBM E-score (8-mer binding enrichment) (E-score (-0.5 to 0.5)); higher = stronger / more preferred TF binding
Settings: protein concentration: 200 nM; construct: GST-full length
How it was run: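 The E-score, a modified Wilcoxon-Mann-Whitney statistic, was computed by the Universal PBM Analysis Suite for every ungapped eight-base word pooled with its reverse complement. Scans behind it were normalised with masliner after bound GST-tagged yeast transcription factors were detected with fluorescent anti-GST. The proteins, at about 100-200 nM, had been applied to universal all-10-mer Agilent arrays made double-stranded by primer extension.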

Row | Sequence | PBM E-score
1 | CGAGTCGC | 0.383
2 | ACCGCTCT | -0.114
3 | AACGGTGT | -0.021
4 | ATGTGGAG | 0.0652
5 | GCGTAGAA | -0.12
6 | CGTATCGA | -0.111
7 | AGAGTCTC | 0.332
8 | AGTTAGTC | 0.447
9 | AAACTGAG | 0.144
10 | AGTCAACC | 0.442
11 | CCATCATA | -0.0232
12 | GCCTGCGA | -0.22
13 | AATTTAGT | 0.363
14 | CTCGCGCA | -0.0489
15 | CGTCGAGA | 0.0495
16 | ACAAGACA | -0.114
17 | ATGACCGG | -0.128
18 | AGCGGCGA | -0.0237
19 | GACTAAAA | 0.429
20 | AGGAATCA | 0.429
21 | CAAACGAC | 0.0734
22 | GCGACTAC | 0.391
23 | AAATGACC | -0.0187
24 | GAAAGTTA | 0.137
25 | ACAGAGTC | 0.37

Row | Sequence | PBM E-score
26 | GACTATCA | 0.394
27 | CAGGTTGA | 0.0225
28 | GACTACGC | 0.391
29 | AGATGTCG | -0.0862
30 | GATTAACC | 0.294
31 | AATAGAAA | -0.119
32 | CGAAAAAA | 0.0432
33 | ATGCAACC | -0.254
34 | ACTACGAT | 0.233
35 | CATCACTC | 0.0183
36 | AGGATGTC | 0.00214
37 | CCATCCGA | 0.161
38 | CCTCTGCA | -0.264
39 | ATAGTCGG | 0.256
40 | CACATGTC | 0.0407
41 | GACTCTTA | 0.428
42 | CTGCATCA | -0.0294
43 | GACTCCAA | 0.418
44 | CGGGAGTA | -0.0367
45 | GATAATCC | -0.0741
46 | CAGACTAA | 0.317
47 | ATGACTGC | 0.467
48 | GTGAATGA | 0.14
49 | ACCTGGAG | 0.0449
50 | TATCATAA | 0.0309

Row | Sequence | PBM E-score
51 | AGTACACA | 0.239
52 | ATGAGTTC | 0.327
53 | TGGGCGAA | 0.0204
54 | CCTCAGTC | 0.326
55 | CTGGAGTA | 0.0648
56 | AATACGCT | -0.136
57 | TCCCAAGA | 0.0948
58 | AACTGACC | -0.163
59 | CTTGACAA | 0.113
60 | CCGCTTAC | 0.026
61 | CTCCCCGA | -0.0625
62 | CATCCTAA | 0.0625
63 | TGCGGTAA | 0.0977
64 | CATCTACG | 0.104
65 | GACTTTAC | 0.234
66 | AGTCTCAC | 0.337
67 | GTTATCAA | 0.041
68 | ATAATCAA | 0.269
69 | AACTCTTA | 0.0866
70 | CCCAGCTA | -0.0347
71 | GGAGTCAA | 0.431
72 | GGCAGTCA | 0.445
73 | ATCGAGTG | 0.139
74 | ATATCTAA | 0.128
75 | GGCAATCA | 0.283

Row | Sequence | PBM E-score
76 | GCGCAGGA | -0.0398
77 | CTTTCCCC | -0.153
78 | AGCGACCC | -0.196
79 | GAGTCGCA | 0.438
80 | GATCACCC | 0.00825
81 | CTGAGTAA | 0.204
82 | TATTCCAA | -0.0766
83 | GGGACTCA | 0.405
84 | ATAGTCTG | 0.177
85 | CTTAGTCA | 0.483
86 | GATCACGA | 0.0675
87 | AAAATATA | 0.102
88 | CAGTCCCC | -0.225
89 | GCGACACC | -0.173
90 | ACGACTAC | 0.415
91 | ATCGCTGA | 0.0828
92 | CGTCAGGA | -0.0376
93 | TGTTGAAA | 0.0239
94 | CTTTAACA | -0.0802
95 | TGATTAAA | 0.418
96 | AATGACCA | 0.0838
97 | AGTCAGCC | 0.458
98 | GTACTCAA | 0.314
99 | AGTACTCA | 0.393
100 | ATTGAGTA | 0.282

Row | Sequence | PBM E-score
101 | AGCAGTCC | -0.0176
102 | CCGCGATA | -0.0471
103 | GCGAACGC | -0.058
104 | AAGTCGGC | -0.0537
105 | GCGGAGTA | -0.0756
106 | AGGCATCG | -0.125
107 | AGATGACC | 0.136
108 | AATCACCT | 0.438
109 | CAGACTCG | 0.218
110 | CAGGATAA | -0.208
111 | AGTGAGAG | -0.0545
112 | CGACTCAC | 0.468
113 | AGACTCAT | 0.467
114 | GGCAGCAA | -0.355
115 | ATTAATCC | 0.256
116 | AATTCATA | 0.0256
117 | CCAGAGGC | -0.335
118 | GACTACTA | 0.417
119 | ATCGCCTG | -0.012
120 | ATGACCGC | -0.075
121 | CTGACTTC | 0.392
122 | CGCTGAAC | -0.0322
123 | CAGACGAG | -0.0357
124 | TGAAGTCA | 0.445
125 | GGCACTTA | -0.212

Row | Sequence | PBM E-score
126 | CTGCTAGA | 0.00564
127 | AATTAGTA | 0.103
128 | AATCATGC | 0.432
129 | GAAGTTAC | 0.0811
130 | AATGGCAC | -0.231
131 | GGAGTCCA | 0.243
132 | TGACTGCA | 0.404
133 | CGTTAGTA | 0.0645
134 | CCTTCTAG | -0.244
135 | GCGACTTA | 0.266
136 | GTAGGAAA | 0.00646
137 | GCTCATAC | -0.0113
138 | GACTAGTC | 0.408
139 | AAGGACTC | 0.39
140 | CAGAGTCC | 0.212
141 | AACTCGCC | -0.0941
142 | CTTAGTTA | 0.221
143 | GACTAAGC | 0.42
144 | GGTCTTCA | -0.144
145 | CCGGCTTA | -0.221
146 | GGTCGTAC | -0.205
147 | ATAGTTGC | 0.0257
148 | CACTATGC | 0.0417
149 | CTTAGTAA | 0.161
150 | ATCAGGGG | -0.00776

Row | Sequence | PBM E-score
151 | ATTGACAC | 0.0304
152 | CCCAAGCC | -0.171
153 | CCTAGTCC | 0.0749
154 | ATCCATCC | 0.0305
155 | ACGAGTCT | 0.312
156 | ACTACTCT | 0.239
157 | GATTCACC | 0.372
158 | GAGGCGGA | -0.0783
159 | ATACTCAT | 0.371
160 | AGTATGGC | 0.0363
161 | CCGCGGAC | -0.0248
162 | ACCATGAT | 0.217
163 | AATCACGG | 0.322
164 | ATTTGGCG | -0.116
165 | ATGAGTTG | 0.194
166 | AATACCAA | -0.0127
167 | CGTGACAA | -0.253
168 | ACCGCGGG | 0.0814
169 | ACGTCAAC | 0.0642
170 | TAGGACTA | 0.357
171 | ATTCATTG | 0.214
172 | ACTGCGGA | -0.0234
173 | CAGAGTGG | -0.106
174 | ACGATTAG | 0.152
175 | ACTCATCC | 0.455
